# PubChem BioAssay AID2763 (National Center for Advancing Translational Sciences (NCATS), 2010)
# Inconclusive results are not listed. Calls of active or inactive are those of the source. The call rests on the fitted dose curve; in most records, active means well fitted inhibition curve with a large enough effect; inconclusive means small, poorly fitted or top-dose-only effect, or effect the other way; inactive means no such curve, though single readings can be large or run the other way.
# Assay: Concentration response confirmation VP16 counterscreen for inhibitors of ROR gamma transcriptional activity; further: nearly all actives have a fitted effect of over 70% in size
# Details: Drosophila S2 Gal4-VP16 UAS-luciferase, luminescence, 20 h; series mostly up to 46.1 µM; activity change, negative = inhibition: at the top concentration
# How it was run: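 Drosophila Schneider cells stably carrying Gal4-VP16 under metallothionein promoter plus UAS-Photinus luciferase. Compound preincubated 1 hr, then 700 uM copper sulfate induction for 20 hr at ambient temperature; luminescence read.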
# On the % scale 0 is the no-effect control and ±100 the full control effect; potency means the concentration at half of the fitted maximal effect.
Structure (SMILES),Potency,"activity change, negative = inhibition"
CCN1CCCc2cc(CN(CCN3CCOCC3)C(=S)Nc3ccccc3C)ccc21,15.8 µM (active),–
CCOc1cc(C)c(S(=O)(=O)NC2CCCCC2)cc1C,–,-11.3% (inactive)
Cc1cc(C)c(S(=O)(=O)NCCn2ccc3ccccc32)c(C)c1,–,-83.6% (inactive)
COc1ccc(C(=O)/C=C/c2ccc(OC)cc2OC)c(O)c1,–,20.2% (inactive)
COC(=O)c1ccc(Oc2cc(C)nc(-n3nc(C)cc3C)n2)cc1,7.91 µM (active),–
CC(C)(C)c1ccc(-c2noc(CCC(=O)Nc3cccnc3)n2)cc1,1.99 µM (active),–
Cc1cc(NCc2ccccn2)n2ncc(-c3ccc(Cl)cc3)c2n1,0.996 µM (active),–
CCOC(=O)C(C(=O)OCC)C(C(=O)OCC)N1CCOCC1 (stereo not given),3.53 µM (active),–
COc1cccc(-c2cc(C(=O)N3CCc4ccccc4C3)[nH]n2)c1,–,-10.7% (inactive)
Cc1nnsc1C(=O)NC1CCCc2c1cnn2-c1ccc(C(C)(C)C)cc1 (stereo not given),22.3 µM (active),–
O=S(=O)(NCc1ccccn1)C(F)(F)F,25 µM (active),–
Cn1c(=O)c2c(nc(NCc3ccco3)n2Cc2ccccc2Cl)n(C)c1=O,3.97 µM (active),–
O=C(NC(=S)Nc1nc(-c2ccccc2)cs1)c1cncc(Br)c1,7.91 µM (active),–
CCOc1ncccc1C(=O)OCC(=O)Nc1ccc(-c2nc3ccc(C)cc3s2)cc1,3.53 µM (active),–
COc1ccc(-c2cc(-c3ccccc3)n[nH]2)c(O)c1,19.9 µM (active),–
Cc1cccc(-c2ocnc2C(=O)Nc2ccccc2NC(=O)c2ccccn2)c1,7.91 µM (active),–
COC(=O)Cn1c(CN2CCc3ccccc3C2)nc2c1c(=O)n(C)c(=O)n2C,6.28 µM (active),–
Cc1ccc(NC(=S)NCCN(C2CCCCC2)C2CCCC2)cc1C,22.3 µM (active),–

Structure (SMILES),Potency,"activity change, negative = inhibition"
COc1cccc(/C=C2\SC(=S)N(CCCC(=O)N3CCCC3)C2=O)c1,–,11.6% (inactive)
Cc1nn(-c2cc(C)c3ccccc3n2)c2c1C1C(C2)C1(C)C (stereo not given),22.3 µM (active),–
COc1ccc(C(CNC(=S)NCc2ccccc2)N2CCCC2)cc1 (stereo not given),–,10.3% (inactive)
CN(Cc1nc2ccccc2c(=O)[nH]1)Cc1nc2ccsc2c(=O)[nH]1,4.99 µM (active),–
COc1ccc(C(=O)Nc2ccc(NC(=O)c3cccs3)cn2)cc1,–,6.08% (inactive)
Cc1ccc(C)c(-n2[nH]c3c4c(ccc3c2=O)C(=O)c2ccccc2C4=O)c1,–,-24.7% (inactive)
NC(=O)/C=C/C(=O)Nc1ccc(Cl)cc1,8.88 µM (active),–
Cn1c(=O)[nH]c(=O)c2c1nc(NCc1ccco1)n2Cc1ccccc1Cl,–,11.1% (inactive)
O=C(NC(=S)Nc1nc(-c2ccccc2)cs1)c1cccnc1,–,16.5% (inactive)
Cc1ccc(C(=O)O/N=C/c2ccc(N(C)C)cc2)cc1,–,15.9% (inactive)
O=c1c2cc(Br)ccc2[nH]c(=S)n1Cc1cccnc1,11.2 µM (active),–
Cc1c(OC(C)C(=O)NCc2cccnc2)ccc2c3c(c(=O)oc12)CCCC3 (stereo not given),–,-9.89% (inactive)
Cc1oc(-c2ccccc2Cl)nc1CSCC(=O)O,7.91 µM (active),–
COc1ccc(OC)c(NC(=S)N(CCc2c(C)[nH]c3ccccc23)Cc2cccs2)c1,–,11.4% (inactive)
COc1cccc(Cn2c(NCc3ccco3)nc3c2c(=O)n(C)c(=O)n3C)c1,2.81 µM (active),–
COc1ccc(-c2c[n+]3c(n2-c2ccc(C)cc2)CCCCC3)cc1,3.53 µM (active),–
Oc1ccccc1-c1cc(-c2ccc3c(c2)OCCO3)n[nH]1,19.9 µM (active),–
